# PubChem BioAssay (Tox21)
# “And” between values parts separate entries of the source, which are not always exact repeats. Identical values can stand only once. Inconclusive results are not listed. A call without a number means that no potency is given here. Where a structure was tested more than once in an assay, its records may differ in their call. The source made the active and inactive calls. Unless noted, calls follow the shape of the dose curve; as a rule, active = well fitted curve in the direction sought with a large enough effect in the repeat runs; inconclusive = weak or mixed curves; inactive = no such curve, though single readings can be large; an effect the other way counts as inactive or inconclusive.
# Tests used:
# [1] = qHTS assay to identify small molecule antagonists of the retinoid acid receptor (RAR) signaling pathway - cell viability counter screen (AID 1159551); also: nearly all actives have a fitted effect of over 35% in size; also: potency is read from the fitted curve at half-maximal effect
# Outline: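 Seed C3RL4 cells; next day add compound, then retinol to 1 uM final; incubate 6 h at 37 C; add CellTiter-Glo; read luminescence after 30 min at RT.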
# [2] = qHTS assay to identify small molecule antagonists of the retinoic acid receptor (RAR) signaling pathway (AID 1159552; also: nearly all actives have a fitted effect of over 50% in size)
# Outline: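 Test chemicals and DMSO controls were pin-transferred onto C3RL4 cells a day after seeding; retinol (1 uM final) followed at once. Luminescent reporter output was quantified after 6 hr of co-incubation and 30 min with detection reagent.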
# [3] = qHTS assay to identify small molecule agonists of the retinoic acid receptor (RAR) signaling pathway (AID 1159553); conditions: C3RL4 RARE luciferase reporter, agonist, 6 h; activation: at 73.3 µM (top of the series) unless noted; also: potency is read from the fitted curve at half-maximal effect
# Outline: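 Activation of retinol signaling was monitored via a RARE luciferase reporter in C3RL4 cells. After 6 hr compound treatment at 37 C, detection reagent was added for 30 min at room temperature before luminescence reading.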
# [4] = qHTS assay to identify small molecule antagonists of the estrogen related receptor (ERR) signaling pathway from Tox21 library - cell viability counter screen (AID 1224834); also: nearly all actives have a fitted effect of over 30% in size; also: potency is read from the fitted curve at half-maximal effect
# Outline: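 CellTiter-Fluor fluorescence measured; ERR cells; 17.5 h compound incubation at 37 C; 30 min reagent step.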
# [5] = molecular target: Luciferin 4-monooxygenase (Photinus pyralis) (UniProt P08659); assay: qHTS assay to identify small molecule inhibitors of firefly luciferase (AID 1224835); also: nearly all actives have a fitted effect of over 25% in size; also: potency is read from the fitted curve at half-maximal effect
# Outline: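 Biochemical qHTS: compounds run as interplate titrations against purified firefly enzyme, with D-luciferin and ATP each at its KM concentration. Light output recorded by CCD imaging.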
# [6] = qHTS assay to identify small molecule agonists of the constitutive androstane receptor (CAR) signaling pathway - cell viability counter screen (AID 1224836); also: nearly all actives have a fitted effect of over 45% in size; also: potency is read from the fitted curve at half-maximal effect
# Outline: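 23 h treatment, 37 C, 5% CO2. Cell line: HepG2 stably expressing hCAR with a CYP2B6-2.2kb construct. Co-treatment: PK11195, 0.75 uM final. Read-out: CellTiter-Fluor fluorescence intensity.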
# [7] = qHTS assay to identify small molecule antagonists of the constitutive androstane receptor (CAR) signaling pathway - cell viability counter screen (AID 1224837); also: nearly all actives have a fitted effect of over 45% in size; also: potency is read from the fitted curve at half-maximal effect
# Outline: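 Using CellTiter-Fluor, viability is scored in HepG2 cells stably carrying hCAR and a 2.2kb CYP2B6 reporter after 23 hr compound exposure across 15 concentrations, with CITCO present at 50 nM.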
# [8] = qHTS assay to identify small molecule antagonists of the estrogen related receptor signaling pathway with the pleiotropic PPARgamma coactivator (PGC) from Tox21 10K library - cell viability counter screen (AID 1224840; active = well fitted cell-killing curve with a large enough effect in the repeat runs, not every such curve was filed as active; also: nearly all actives have a fitted effect of over 40% in size; also: potency is read from the fitted curve at half-maximal effect)
# Outline: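 Here the PGC/ERR cells serve as a cytotoxicity control: they are exposed to compounds for 17.5 hours at 37 C, and live-cell signal is quantified using CellTiter-Fluor fluorescence.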
# [9] = qHTS assay to identify small molecule antagonists of the estrogen related receptor signaling pathway with the pleiotropic PPARgamma coactivator (PGC) from Tox21 10K library (AID 1224841; call rule not given here; also: actives are mostly falling curves and most rising ones were filed inactive; nearly all actives have a fitted effect of over 50% in size; also: potency is read from the fitted curve at half-maximal effect)
# Outline: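 Each well held 2,000 PGC/ERR cells, pre-incubated six hours (37 C, 5% CO2). Test substances in DMSO were added by pin tool and left for 18 h at 37 C before luciferase detection by One-Glo.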
# [10] = molecular target: Thyrotropin receptor (Homo sapiens) (UniProt P16473); assay: qHTS assay to identify small molecule agonists of the thyroid stimulating hormone receptor (TSHR) signaling pathway (AID 1224843; calls by dose curve; also: nearly all actives have a fitted effect of over 45% in size; also: potency is read from the fitted curve at half-maximal effect)
# Outline: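 TSHR-HEK293 cells in agonist mode, 30 min room-temperature step, then cAMP measured by competitive HTRF (cAMP-d2 with anti-cAMP cryptate) after 1 h at room temperature. Tested at 15 concentrations in triplicate.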
# [11] = molecular target: Nuclear receptor subfamily 1 group I member 3 (Homo sapiens) (UniProt Q14994); assay: qHTS assay to identify small molecule agonists of the constitutive androstane receptor (CAR) signaling pathway (AID 1224839); also: nearly all actives have a fitted effect of over 15% in size; also: potency is read from the fitted curve at half-maximal effect;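 as to activation: HepG2 cells stably carrying human CAR and a CYP2B6 luciferase reporter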
# Outline: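 Compounds tested at 15 concentrations on HepG2 cells stably harbouring hCAR and CYP2B6-2.2kb reporter constructs, co-treated with PK11195 (0.75 uM final), 24 h at 37 C; luminescent reporter signal quantified.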
# [12] = qHTS assay to identify small molecule agonists of the estrogen related receptor signaling pathway with the pleiotropic PPARgamma coactivator (PGC) from Tox21 10K library (AID 1224842); also: nearly all actives have a fitted effect of over 15% in size; also: potency is read from the fitted curve at half-maximal effect
# Outline: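 PGC/ERR reporter cell line, 2,000 cells per well, incubated 6 h at 37 C before 23 nL compound in DMSO was added. After 18 h at 37 C, One-Glo luminescence read following 30 min at room temperature.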
# [13] = molecular target: Nuclear receptor subfamily 1 group I member 3 (Homo sapiens) (UniProt Q14994); assay: qHTS assay to identify small molecule antagonists of the constitutive androstane receptor (CAR) signaling pathway (AID 1224838);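 also: HepG2 cells stably expressing hCAR with CYP2B6 luciferase reporter stimulated by CITCO; nearly all actives have a fitted effect of over 40% in size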; also: potency is read from the fitted curve at half-maximal effect
# Outline: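 Reporter luminescence was quantified after 24 h exposure of hCAR/CYP2B6-2.2kb double-stable HepG2 cells to compounds at 15 concentrations in the presence of 50 nM CITCO final.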
# [14] = qHTS assay to identify small molecule agonists of the RXR signaling pathway - cell viability counter screen (AID 1159529); also: nearly all actives have a fitted effect of over 50% in size
# Outline: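 Compounds dissolved in DMSO were pinned onto HEK 293T cells carrying a beta-lactamase reporter under RXR-alpha control and incubated 16 hr. Cytotoxicity was then quantified by CellTiter-Glo luminescence.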
# [15] = qHTS assay to identify small molecule antagonists of the estrogen related receptor (ERR) signaling pathway - cell viability counter screen (AID 1224818);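 also: viability measured after 17.5 h of compound exposure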
# Outline: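 In the same ERR cell assay, compound-treated wells (17.5 h, 37 C) were multiplexed with a fluorogenic viability reagent, CellTiter-Fluor, read after 30 min to flag cytotoxic substances.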
# [16] = qHTS assay to identify small molecule antagonists of the estrogen related receptor signaling pathway with the pleiotropic PPARgamma coactivator (PGC) cell viability counter screen (AID 1224822)
# Outline: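 Compounds in DMSO, with positive and negative controls, were applied to PGC/ERR cells (2,000/well) and left 17.5 h at 37 C before CellTiter-Fluor detection.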
# Thyrotropin receptor (Homo sapiens), sequence (P16473 whole entry, looked up): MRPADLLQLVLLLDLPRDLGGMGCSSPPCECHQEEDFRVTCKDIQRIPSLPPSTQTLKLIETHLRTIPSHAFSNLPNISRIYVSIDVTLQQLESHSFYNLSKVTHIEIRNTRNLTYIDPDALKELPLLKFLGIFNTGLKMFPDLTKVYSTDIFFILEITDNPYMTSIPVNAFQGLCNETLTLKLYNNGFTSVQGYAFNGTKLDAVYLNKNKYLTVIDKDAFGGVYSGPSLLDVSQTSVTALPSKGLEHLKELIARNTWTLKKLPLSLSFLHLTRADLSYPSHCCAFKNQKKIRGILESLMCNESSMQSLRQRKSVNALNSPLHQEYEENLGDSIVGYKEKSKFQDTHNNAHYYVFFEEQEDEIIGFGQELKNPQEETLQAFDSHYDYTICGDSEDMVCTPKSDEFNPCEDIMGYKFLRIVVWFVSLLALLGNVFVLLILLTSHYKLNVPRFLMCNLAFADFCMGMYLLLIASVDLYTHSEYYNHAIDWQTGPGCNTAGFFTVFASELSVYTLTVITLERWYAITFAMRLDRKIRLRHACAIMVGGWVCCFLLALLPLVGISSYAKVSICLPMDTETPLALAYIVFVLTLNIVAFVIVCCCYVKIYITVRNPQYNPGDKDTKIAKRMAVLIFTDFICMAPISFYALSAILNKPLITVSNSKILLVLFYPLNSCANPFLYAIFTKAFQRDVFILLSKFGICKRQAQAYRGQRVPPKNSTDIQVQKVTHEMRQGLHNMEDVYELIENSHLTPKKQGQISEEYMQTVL
# Luciferin 4-monooxygenase (Photinus pyralis), sequence (P08659 whole entry, looked up): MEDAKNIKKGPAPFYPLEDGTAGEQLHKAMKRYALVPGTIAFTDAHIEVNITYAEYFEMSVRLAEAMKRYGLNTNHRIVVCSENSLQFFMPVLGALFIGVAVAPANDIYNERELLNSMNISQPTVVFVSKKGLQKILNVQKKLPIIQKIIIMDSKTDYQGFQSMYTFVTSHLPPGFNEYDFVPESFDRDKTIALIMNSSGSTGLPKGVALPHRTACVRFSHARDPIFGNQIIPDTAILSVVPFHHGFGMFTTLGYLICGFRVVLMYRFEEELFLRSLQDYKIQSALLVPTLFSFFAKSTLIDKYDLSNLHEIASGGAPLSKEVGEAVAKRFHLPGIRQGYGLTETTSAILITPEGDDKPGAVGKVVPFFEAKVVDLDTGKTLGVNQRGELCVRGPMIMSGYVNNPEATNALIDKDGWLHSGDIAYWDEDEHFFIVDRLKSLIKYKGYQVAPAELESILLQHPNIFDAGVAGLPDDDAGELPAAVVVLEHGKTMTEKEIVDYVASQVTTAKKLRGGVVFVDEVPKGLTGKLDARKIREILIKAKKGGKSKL
# Nuclear receptor subfamily 1 group I member 3 (Homo sapiens), sequence (Q14994 whole entry, looked up): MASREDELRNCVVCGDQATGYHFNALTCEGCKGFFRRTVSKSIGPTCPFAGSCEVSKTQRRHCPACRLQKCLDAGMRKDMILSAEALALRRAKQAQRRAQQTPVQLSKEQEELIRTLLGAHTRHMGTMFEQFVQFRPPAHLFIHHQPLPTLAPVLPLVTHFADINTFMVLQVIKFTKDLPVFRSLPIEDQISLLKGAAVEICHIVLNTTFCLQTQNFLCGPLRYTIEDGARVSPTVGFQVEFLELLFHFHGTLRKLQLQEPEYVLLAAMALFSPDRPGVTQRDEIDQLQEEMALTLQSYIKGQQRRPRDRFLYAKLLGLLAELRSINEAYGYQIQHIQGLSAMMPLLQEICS
smiles,measurement,setting,value
Cc1cccc(C(=O)O)c1O,Potency,[1],inactive
same,Potency,[2],inactive
same,Potency,[3],inactive
same,Potency,[4],inactive
same,Potency,[5],inactive
same,Potency,[6],inactive
same,Potency,[7],inactive
same,Potency,[8],inactive
same,Potency,[9],inactive
same,Potency,[10],inactive
Cc1cc(-c2ccc(N=Nc3cc(S(=O)(=O)O)c4ccccc4c3N)c(C)c2)ccc1N=Nc1cc(S(=O)(=O)O)c2ccccc2c1N,Potency,[1],inactive
same,Potency,[2],inactive
same,Potency,[3],inactive
same,Potency,[4],inactive
same,Potency,[5],inactive
same,Potency,[11],inactive
same,Potency,[8],inactive
same,Potency,[9],12.3 µM (active)
same,Potency,[12],inactive
same,Potency,[10],inactive
C=CCCC(=O)/C=C/C1C(C)=CCCC1(C)C (stereo not given),Potency,[1],inactive
same,Potency,[2],inactive
same,Potency,[3],inactive
same,Potency,[4],inactive
same,Potency,[5],inactive
same,Potency,[6],inactive
same,Potency,[7],inactive
same,Potency,[13],inactive
same,Potency,[8],inactive
CC(C)Cn1cnc2c(N)nc3ccccc3c21,"activity change, negative = cytotoxicity",[1],-0.222% [at 19 µM] (inactive)
same,"activity, negative = inhibition",[2],2.71% [at 19 µM] (inactive)
same,Potency,[3],inactive
same,"viability change, negative = cytotoxic",[4],-3.99% [at 19 µM] (inactive)
same,"activity change, negative = inhibition",[5],5.54% [at 23.6 µM] (inactive)
same,"viability change, negative = cytotoxic",[6],-20.4% [at 19 µM] (inactive)
same,"activity, negative = inhibition",[13],27.4% [at 19 µM] (inactive)
same,activation,[11],6.88% [at 19 µM] (inactive)
same,"viability change, negative = cytotoxic",[8],16.3% [at 19 µM] (inactive)
same,"activity, negative = inhibition",[9],23.8% [at 19 µM] (inactive)
same,activation,[12],6.35% [at 19 µM] (inactive)
same,activation,[10],14.2% [at 19 µM] (inactive)
O=C1CCc2ccc(OCCCCN3CCN(c4cccc(Cl)c4Cl)CC3)cc2N1,Potency,[1],inactive
same,Potency,[2],inactive
same,Potency,[3],inactive
same,Potency,[4],26.6 µM (active)
same,Potency,[13],inactive
same,Potency,[11],inactive
same,Potency,[9],11.9 µM (active)
same,Potency,[12],inactive
O=[N+]([O-])c1ccc(O)cc1C(F)(F)F,Potency,[1],inactive
same,Potency,[2],inactive
same,Potency,[3],inactive
same,Potency,[4],15.4 µM (active)
same,Potency,[5],inactive
same,Potency,[11],inactive
same,Potency,[8],17.2 µM (active)
same,Potency,[9],inactive
same,Potency,[10],inactive
C=Cc1ccccc1C=C,Potency,[1],inactive
same,Potency,[2],inactive
same,Potency,[3],inactive
same,Potency,[4],inactive
same,Potency,[5],inactive
same,Potency,[6],inactive
same,Potency,[7],inactive
same,Potency,[8],inactive
same,Potency,[10],inactive
Nc1nc(-c2ccccc2)cs1,Potency,[14],inactive
same,Potency,[4],inactive
same,Potency,[5],31.6 µM (active)
same,Potency,[6],inactive
same,Potency,[7],inactive
same,Potency,[8],inactive
same,Potency,[12],inactive
same,Potency,[10],inactive
CN(C)Cc1cc(C(C)(C)C)c(O)c(C(C)(C)C)c1,Potency,[1],inactive
same,Potency,[2],inactive
same,Potency,[3],inactive
same,Potency,[4],inactive
same,Potency,[5],inactive
same,Potency,[6],inactive
same,Potency,[8],inactive
same,Potency,[12],inactive
O=C(O)Cc1ccccc1Nc1c(Cl)cccc1Cl,Potency,[1],inactive
same,outcome,[15],inactive
same,Potency,[16],inactive
same,Potency,[4],inactive
same,Potency,[5],inactive
same,Potency,[6],inactive
same,Potency,[7],inactive
same,Potency,[13],inactive
same,Potency,[8],inactive
same,Potency,[10],inactive
CCCCC/C=C\C/C=C\CCCCCCCC(=O)O,Potency,[1],inactive
same,Potency,[3],inactive
same,Potency,[4],inactive
same,Potency,[5],78.3 µM (active) and inactive
same,Potency,[6],inactive
same,Potency,[8],inactive
same,Potency,[10],inactive
CCCc1ccc(OCC(=O)N2CCN(C(=O)COc3ccc(CCC)cc3OC)CC2)c(OC)c1,Potency,[1],inactive
same,Potency,[2],inactive
same,Potency,[5],inactive
same,Potency,[6],inactive
same,Potency,[13],inactive
same,Potency,[11],inactive
same,Potency,[9],16.8 µM (active)
same,Potency,[12],inactive
same,Potency,[10],inactive
CC1(C)[C@@H](O)CC[C@]2(C)[C@H]3C(=O)C=C4[C@@H]5C[C@@](C)(C(=O)O)CC[C@]5(C)CC[C@@]4(C)[C@]3(C)CC[C@@H]12,Potency,[1],inactive
same,Potency,[5],inactive
same,Potency,[6],inactive
same,Potency,[7],inactive
same,Potency,[13],inactive
same,Potency,[11],inactive
same,Potency,[8],inactive
same,Potency,[9],inactive
same,Potency,[12],inactive
same,Potency,[10],inactive
Clc1ccnc(Cl)n1,Potency,[1],inactive
same,Potency,[2],inactive
same,Potency,[4],inactive
same,Potency,[5],inactive
same,Potency,[6],inactive
same,Potency,[7],inactive
same,Potency,[13],inactive
same,Potency,[11],inactive
same,Potency,[8],inactive
same,Potency,[12],inactive
COc1cccc2c1C(=O)c1c(O)c3c(c(O)c1C2=O)C[C@@](O)(C(C)=O)C[C@@H]3O[C@H]1C[C@H](N)[C@H](O)[C@H](C)O1,Potency,[1],inactive
same,Potency,[4],30.8 µM (active) and 473 nM (active)
same,Potency,[6],19.4 µM (active) and 1.19 µM (active)
same,Potency,[7],2.75 µM (active) and 211 nM (active)
same,Potency,[8],27.5 µM (active)
same,Potency,[9],inactive
same,Potency,[12],0.154 µM (active)
Cc1cc(C(C#N)c2ccc(Cl)cc2)c(Cl)cc1NC(=O)c1cc(I)cc(I)c1O (stereo not given),Potency,[1],inactive
same,Potency,[5],inactive
same,Potency,[6],inactive
same,Potency,[7],inactive
same,Potency,[8],inactive
same,Potency,[12],inactive
O=C(O)O,"activity change, negative = cytotoxicity",[1],2.76% [at 8.39 µM] (inactive)
same,"activity, negative = inhibition",[2],-54.8% [at 8.39 µM] (inactive)
same,"viability change, negative = cytotoxic",[4],-2.55% [at 8.39 µM] (inactive)
same,"viability change, negative = cytotoxic",[6],1.44% [at 8.39 µM] (inactive)
same,"activity change, negative = cytotoxicity",[7],-19.8% [at 8.39 µM] (inactive)
same,"viability change, negative = cytotoxic",[8],-0.122% [at 8.39 µM] (inactive)
same,"activity, negative = inhibition",[9],259% [at 8.39 µM] (inactive)
same,activation,[10],2.41% [at 8.39 µM] (inactive)
CCCCOC(=O)CO,Potency,[1],inactive
same,Potency,[4],inactive
same,Potency,[5],inactive
same,Potency,[6],inactive
same,Potency,[7],inactive
same,Potency,[13],inactive
same,Potency,[11],inactive
same,Potency,[8],inactive
CC1(C)CCC[C@]2(C)[C@H]3CC(=O)O[C@]3(C)CC[C@@H]12,Potency,[3],inactive
same,Potency,[4],inactive
same,Potency,[5],inactive
same,Potency,[6],inactive
same,Potency,[13],inactive
same,Potency,[11],inactive
same,Potency,[8],inactive
same,Potency,[10],19.3 µM (active)
CC[C@H](C)COC(=O)/C=C/c1ccc(N=Cc2ccc(OC)cc2)cc1,Potency,[2],inactive
same,Potency,[3],1.22 µM (active)
same,Potency,[5],4.47 µM (active)
same,Potency,[6],inactive
same,Potency,[7],inactive
same,Potency,[13],inactive
same,Potency,[11],24.3 µM (active)
same,Potency,[8],inactive
same,Potency,[10],inactive
CNc1ccc([N+](=O)[O-])cc1,Potency,[1],inactive
same,Potency,[2],inactive
same,Potency,[4],43.4 µM (active)
same,Potency,[5],40 µM (active)
same,Potency,[7],48.7 µM (active)
same,Potency,[13],inactive
same,Potency,[11],inactive
same,Potency,[8],48.7 µM (active)
same,Potency,[9],inactive
same,Potency,[12],inactive
same,Potency,[10],inactive
CCCCCCCCCCCCCC[N+](C)(C)C,Potency,[1],61.1 µM (active) and inactive
same,Potency,[3],inactive
same,Potency,[4],29.6 µM (active) and 15.3 µM (active)
same,Potency,[5],68.6 µM (active)
same,Potency,[6],23.5 µM (active)
same,Potency,[13],59.1 µM (active) and inactive
same,Potency,[11],inactive
same,Potency,[8],23.5 µM (active) and 54.4 µM (active) and inactive
same,Potency,[12],inactive
